This is one part of a sample in which hits are shown more often than they occur.
Dicer inh – blocks human Dicer maturation of pre-miR-21; hit rate 6% among 47,000; z-score at 25 µM; AID 1347074; Q9UPY3; cat-ELCCA pre-miR-21 Dicer processing, chemiluminescence; hits give high values; in the data active = z-score above about 3, passing the limit was not always enough;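 note: plate controls were vehicle for no effect and no enzyme for full effect; higher signal means more uncleaved substrate so more Dicer inhibition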
Target sequence (Q9UPY3 whole entry, looked up): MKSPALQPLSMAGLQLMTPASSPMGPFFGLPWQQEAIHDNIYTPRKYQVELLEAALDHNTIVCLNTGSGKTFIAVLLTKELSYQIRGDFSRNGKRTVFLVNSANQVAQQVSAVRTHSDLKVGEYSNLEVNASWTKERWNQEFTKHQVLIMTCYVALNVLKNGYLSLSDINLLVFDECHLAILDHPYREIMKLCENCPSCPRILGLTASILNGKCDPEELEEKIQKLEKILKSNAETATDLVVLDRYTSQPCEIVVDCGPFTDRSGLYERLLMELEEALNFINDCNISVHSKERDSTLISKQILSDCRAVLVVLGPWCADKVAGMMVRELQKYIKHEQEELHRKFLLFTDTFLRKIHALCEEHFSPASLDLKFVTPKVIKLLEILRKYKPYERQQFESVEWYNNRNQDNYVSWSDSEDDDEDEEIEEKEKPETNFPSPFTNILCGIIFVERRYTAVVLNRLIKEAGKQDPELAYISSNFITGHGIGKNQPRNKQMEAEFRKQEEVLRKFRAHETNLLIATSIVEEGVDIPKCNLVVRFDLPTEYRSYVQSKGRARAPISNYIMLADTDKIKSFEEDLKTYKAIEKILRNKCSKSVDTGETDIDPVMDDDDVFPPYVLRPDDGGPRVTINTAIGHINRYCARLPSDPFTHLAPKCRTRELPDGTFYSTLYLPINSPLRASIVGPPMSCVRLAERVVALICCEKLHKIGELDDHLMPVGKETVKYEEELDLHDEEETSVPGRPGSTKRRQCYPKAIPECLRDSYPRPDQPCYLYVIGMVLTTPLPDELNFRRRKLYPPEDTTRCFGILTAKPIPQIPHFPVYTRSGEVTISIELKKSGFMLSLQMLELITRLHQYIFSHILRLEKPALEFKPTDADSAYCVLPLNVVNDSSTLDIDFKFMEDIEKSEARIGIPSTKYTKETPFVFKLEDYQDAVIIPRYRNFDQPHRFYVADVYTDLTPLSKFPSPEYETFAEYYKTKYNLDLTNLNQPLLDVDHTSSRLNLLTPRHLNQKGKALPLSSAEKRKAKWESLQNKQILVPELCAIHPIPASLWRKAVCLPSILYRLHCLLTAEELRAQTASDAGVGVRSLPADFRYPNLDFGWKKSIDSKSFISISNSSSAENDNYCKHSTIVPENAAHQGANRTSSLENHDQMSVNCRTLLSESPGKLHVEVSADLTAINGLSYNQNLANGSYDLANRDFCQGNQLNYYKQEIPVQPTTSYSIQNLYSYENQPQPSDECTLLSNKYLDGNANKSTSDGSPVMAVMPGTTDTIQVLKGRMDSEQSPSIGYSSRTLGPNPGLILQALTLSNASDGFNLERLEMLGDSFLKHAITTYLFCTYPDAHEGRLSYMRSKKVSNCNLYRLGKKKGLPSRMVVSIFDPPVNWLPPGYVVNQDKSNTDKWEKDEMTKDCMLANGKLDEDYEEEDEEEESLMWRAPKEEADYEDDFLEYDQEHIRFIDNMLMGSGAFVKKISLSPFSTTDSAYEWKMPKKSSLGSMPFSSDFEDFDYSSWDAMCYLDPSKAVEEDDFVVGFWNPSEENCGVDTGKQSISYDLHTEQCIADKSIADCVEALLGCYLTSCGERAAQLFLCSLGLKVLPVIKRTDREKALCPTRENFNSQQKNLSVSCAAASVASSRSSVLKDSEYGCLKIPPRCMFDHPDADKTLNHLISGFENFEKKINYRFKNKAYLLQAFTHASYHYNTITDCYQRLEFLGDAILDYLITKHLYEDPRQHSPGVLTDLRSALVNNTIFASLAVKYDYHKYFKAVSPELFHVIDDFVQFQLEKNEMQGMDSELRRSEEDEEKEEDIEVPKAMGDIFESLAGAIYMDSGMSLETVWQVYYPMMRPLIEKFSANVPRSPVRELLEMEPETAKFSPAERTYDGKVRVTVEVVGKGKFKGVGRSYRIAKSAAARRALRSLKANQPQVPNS
* = called active by the depositor.

SMILES	Dicer inh
CCOc1cc(C2C(C#N)=C(N)Oc3n[nH]c(C)c32)ccc1OCc1cccc(F)c1 (stereo not given)	-7.46
O=C(Nc1ccc(OC(F)(F)F)cc1)Nc1cc(C2CC2)nn1-c1ccccc1	-1.23
N#Cc1sc2nc3ccccc3n2c1/N=C/c1cccs1	-1.12
O=S(=O)(Nc1cccc2nsnc12)c1cc(Cl)sc1Cl	0.24
Cc1c(NS(=O)(=O)c2cn(C)cn2)c(=O)n(-c2ccccc2)n1C	5.97*
CC(C)(C)c1ccc(NC(=O)Nc2nnc(C3CC3)s2)cc1	0.08
CCCNc1nc2c(c(=O)n(C)c(=O)n2C)n1C(C)C	1.27
Cc1nn2c3c(cnc2c1-c1ccccc1)C(=O)CC(c1ccc(Cl)cc1)C3 (stereo not given)	0.4
COc1cc(C2Nc3ccccc3NC3=C2C(=O)CC(c2cccs2)C3)cc(Br)c1O (stereo not given)	4.57*
O=C(Nc1ccc(F)cc1)c1sc2ccccc2c1Cl	-0.53
CC1CCN(c2nc3ccccc3nc2SCC(=O)NC2CC2)CC1	3.08*
COc1cc2c(cc1OC)C1=C(C#N)CN(CCc3ccccc3)CN1CC2	1.05
Cc1ccc(Nc2ccnc3cc(Cl)ccc23)cc1F	-0.54
CN(C)c1ccc(C2C3=C(CCCC3=O)Nc3ncnn32)cc1 (stereo not given)	-1.23
CC(C)(C)/C=N/NS(=O)(=O)c1ccc(-c2ccccn2)s1	-5.52
CCOC(=O)C(=CNc1ccc2c(c1)CCN2C(C)=O)C(=O)OCC	1.53
O=C(O)C1C2C=CC(O2)C1C(=O)NCc1ccccn1 (stereo not given)	1.79
CCOC(=O)c1cc(C(C)(C)C)[nH]c(=O)c1C#N	2.84
CCc1cc2c(=O)c(-c3nc4ccccc4n3C)coc2c(CN(CC)CC)c1O	0.32
COc1ccc(COC(=O)C2=C(C)NC3=C(C(=O)CCC3)C2c2ccc3c(c2)OCO3)cc1 (stereo not given)	0.95
COc1ccc(Oc2c(C)oc3cc(OC(=O)N4CCOCC4)ccc3c2=O)cc1	0.19
Cc1ccc(C(NC(=O)C(C)C)c2ccc3cccnc3c2O)cc1 (stereo not given)	12.6
O=C(Nc1nc2n(n1)C(c1ccc(F)cc1)C=C(c1ccccc1)N2)c1cccs1 (stereo not given)	1.92
CCOc1ccc(-c2nc(-c3ccc(OC)cc3)no2)cc1OCC	1.64
N/C(=N\NS(=O)(=O)c1cc(C(F)(F)F)cc(C(F)(F)F)c1)c1ccccn1	1.01
SMILES	Dicer inh
CCCCCCNC(=O)NC(Cc1ccccc1)C(=O)OCC (stereo not given)	-0.79
Cc1c(S(=O)(=O)Nc2ccc3[nH]ccc3c2)sc2ccc(Cl)cc12	3.48*
CC1CC(C)CN(c2ccc(S(N)(=O)=O)cc2[N+](=O)[O-])C1 (stereo not given)	-1.13
CCOC(=O)COc1ccc2c(=O)c(-c3ccc(Cl)cc3)c(C(F)(F)F)oc2c1	-0.98
NC(=O)N/C(CSCc1ccc(Cl)cc1)=N/O	-0.42
Cn1cnnc1SCC(=O)Nc1nc2ccccc2s1	2.82
O=C(c1ccncc1)N1CCN(Cc2ccc3c(c2)OCO3)CC1	0.43
Cc1noc(/C=C/c2ccc3c(c2)OCO3)c1[N+](=O)[O-]	-0.33
CCCCCNC(=S)NNC(=O)OCC	-1.55
CCc1c(C)nc(N2CCOCC2)[nH]c1=O	-0.93
O=C(CCc1ccccc1)Nc1nc2n(n1)C(c1ccc(F)cc1)C=C(c1ccccc1)N2 (stereo not given)	1.1
O=c1cc(CSc2ccc(Cl)cc2)nc2nc[nH]n12	4.39*
O=C(C1=NNCC1c1ccccc1)c1ccccc1 (stereo not given)	-0.12
COC(=O)C(C#N)(Cc1ccccc1)Cc1ccccc1	0.17
COc1ccc2c3c(cccc13)C(=O)c1ccccc1-2	-0.76
CCN(CC)Cc1cc(C(C)C)c(O)c(C(C)C)c1	4.14*
COc1ccc(-c2c3c(nc4ncnn24)-c2ccccc2C3=O)cc1	-4.95
CCOC(=O)Nc1c(C(=O)OCC)[nH]c2ccc(F)cc12	2.8
COc1ccc(OC)c(C2SCCN2S(=O)(=O)c2ccc(C)cc2)c1 (stereo not given)	-0.82
CSc1sc(NC(=O)Nc2ccc(Cl)cc2)cc1S(=O)(=O)C(C)C	3.94*
c1ccc(-c2csc3ncnc(N4CCN(Cc5ccc6c(c5)OCO6)CC4)c23)cc1	4.65*
Nc1ccc(-c2nc3c(ccc4ccccc43)[nH]2)cc1	23*
Cn1c(=O)c2c(nc(NCc3ccco3)n2C)n(C)c1=O	-2.08
CC(=O)Nc1nc2ccc(Br)cc2s1	-3.01
CCCn1c(CCCO)nc2ccccc21	0.49
CN1CCN(CCCCC(=O)O)CC1	3.96*
O=C(CC1Sc2ccccc2NC1=O)Nc1ccc(N2CCOCC2)cc1 (stereo not given)	2.08
COc1ccc(CN2CCC(N3CCN(CCO)CC3)CC2)c(OC)c1	1.45
CCCCN1Cc2c(n(CC(=O)c3ccccc3)c3cc(-c4ccccc4)nn3c2=O)C1=O	3.15*

From PubChem
